Experiment in all cases: NCI-60 one-dose screen, 48 h (100 = growth as untreated, 0 = no growth, -100 = all killed)
For experiment [1], the system named is NCI-H23 lung. To be noted: 10 µM unless noted.
In experiment [2] the test system is HOP-62 NSCLC. To be noted: 10 µM unless noted.
The test system of experiment [3] is NCI-H460 lung. To be noted: 10 µM unless noted.
Experiment [4] deals with HOP-92 NSCLC. To be noted: 10 µM unless noted.
Experiment [5] has as its system NCI-H522 lung. To be noted: 10 µM.
Experiment [6] concerns A549/ATCC NSCLC. To be noted: 10 µM unless noted.
In experiment [7] the test system is 786-0 renal. To be noted: 10 µM unless noted.
In experiment [8] the test system is NCI-H322M lung. To be noted: 10 µM unless noted.
The subject of experiment [9] is COLO 205 colon. To be noted: 10 µM unless noted.

The panel holds about 83,000 compounds, 20% with a hit somewhere; the sample as a whole holds those more often.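 Results are percent growth after 48 hours of single-concentration exposure. 100 means growth as in untreated cells, lower positive values show inhibition; negative values down to -100 show cell death.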 Values without a mark were called inactive. Active and inactive are the calls of the source. Rule for the calls: active = growth percent below 10; inactive = the rest.

For the molecule `O=C1CCC(N2C(=O)c3cccc(NCCOCCOCCNC(=O)c4cc5c(o4)C(=O)c4ccccc4C5=O)c3C2=O)C(=O)N1` (stereo not given), the growth was -53.9% (active) in experiment [1]; -58.2% (active) in [2]; -81.3% (active) in [3]; 60.4% in experiment [4]; -55% (active) in [5]; -30.2% (active) in experiment [6]. The growth in experiment [7] is 17.8%.

Regarding `Cc1c(NCC(=O)Nc2nc3ccccc3[nH]2)c(=O)n(-c2ccccc2)n1C`, the growth was 94.9% in experiment [1]; 105% in experiment [8]; 99.6% in experiment [3]; 100% in experiment [5]; 97% in [6]; 104% in experiment [7]. The growth in experiment [9] was 110%.

Regarding `Cc1nc(-c2ccccc2)cc2c(O)c(C(=O)N/N=C/Cc3ccccc3)[nH]c(=O)c12`, the growth is 100% in [1]; 107% in [8]; 102% in [3]; 91.1% in experiment [5]; 105% in experiment [6]; 103% in experiment [7]. Further, the growth in experiment [9] was 111%.

For `CCOC(=O)c1cn2c3c(cc(F)cc3c1=O)C(CC)c1ccccc1C2` (stereo not given), the growth in [1] is 103%; in experiment [8], 87.1%; in experiment [3], 101%; in experiment [4] it was 95.6%; in experiment [5] it was 78.7%; in experiment [6], 87.2%. The growth is 93.2% in experiment [7] and 105% in experiment [9].

Regarding `C=C1CC[C@@H]2[C@@](C)(CCC[C@]2(C)C(=O)O)[C@@H]1CC[C@H](CO)CCO`, the growth was 102% in experiment [1]; 101% in experiment [8]; 113% in experiment [3]; 90% in experiment [4]; 85.6% in experiment [5]; 102% in [6]. Also, the growth in experiment [7] is 99.3%.

With `COc1ccc(C2SC(C)C(=O)N2CCc2cccs2)cc1OC` (stereo not given), the growth in experiment [1] was 76.4%; in experiment [8], 91.7%; in experiment [3], 90.3%; in experiment [5], 66.2%; in [6] it was 80.6%; in [7] it was 92%. For the same molecule, the growth in [9] was 93.9%.

`Nc1ccccc1-c1n[nH]c(=O)[nH]c1=O`: the growth is 96.6% in experiment [1]; 114% in [8]; 107% in [3]; 105% in experiment [6]; 109% in experiment [7]; 137% in experiment [9].

In the case of `COc1ccc(/C=C(\C#N)c2cc3ccccc3n2C)cc1`, the growth in experiment [1] was 39.4%; in experiment [8], 48.3%; in [3], 6.08% (active); in experiment [4] it was 76.5%; in experiment [6], 27.2%; in [7], 32.9%. Besides, the growth in [9] was -17.8% (active).

On to `Nc1cc(Br)c(-c2nnc(CCC(=O)c3nc4ccccc4[nH]3)o2)c(Br)c1`, for which the growth in experiment [1] was 70.8%; in [2], 82.2%; in [3], 102%; in experiment [4] it was 26.3%; in [5] it was 24.6%; in [6], 90.7%. Also, the results for the growth in [7] and in experiment [9] were 85.8% and 70.6%, respectively.

Turning to `O=C1/C(=C/c2ccc(Oc3ccccc3)cc2)N=C(c2ccccc2)N1CCc1cccs1`, the growth is 87.1% in experiment [1]; 93.6% in experiment [8]; 70.1% in experiment [3]; 46.8% in experiment [5]; 91.3% in experiment [6]; 84.5% in experiment [7]. Besides, in experiment [9], the growth was 107%.

With `CN1CCc2c(c3ccccc3c3ccccc23)C1`, the growth was 74.2% in experiment [1]; 51.4% in experiment [8]; 27.7% in [3]; 48.7% in [5]; 49.8% in experiment [7]; 22.2% in experiment [9].

Regarding `O=c1c2cc(F)ccc2oc2c(NCCNCCO)nc3ccccc3c12`, the growth in experiment [1] is 53%; in experiment [2], 35.5%; in experiment [3], 13.1%; in experiment [4] it was 38.4%; in [5] it was 39.8%; in experiment [6] it was 45.1%. In addition, the growth in experiment [7] was 42%.

Take `COc1ccc(/C=N/OCC(O)CN2CCC(O)CC2)cc1OC1CCCC1` (stereo not given): the growth is 106% in experiment [1]; 103% in experiment [2]; 106% in experiment [3]; 98.2% in [4]; 99.2% in experiment [5]; 101% in experiment [6]. The growth in [7] is 102%.

As for `CCOC(=O)C1=C(C)N2C(=NC3=C(CCCC/C3=C\c3cc(OC)c(OC)c(OC)c3)C2c2cc(OC)c(OC)c(OC)c2)S1` (stereo not given), the growth in experiment [1] is 61.9%; in experiment [8], 96.5%; in experiment [3] it was 60%; in experiment [6], 60.3%; in [9], 81.2%.

As for `COc1ccc(/C=N/OCC(O)CNCc2ccccc2)cc1OC1CCCC1` (stereo not given), the growth was 106% in experiment [1]; 97.2% in experiment [8]; 102% in experiment [3]; 79.6% in experiment [4]; 105% in experiment [5]; 93.5% in experiment [6]. Further, the growth in [7] was 89.5%.

On to `CCN(CC)c1ccc(/C=C(\C#N)c2cc3ccccc3[nH]2)cc1`, for which the growth is 79.2% in [1]; 88.7% in experiment [8]; 24.4% in experiment [3]; 97% in [4]; 39.4% in [6]; 80% in experiment [7]. The growth in [9] was 45.3%.

`CCCCc1ccc(C(O)(CCN2CC3CCC(CC3)C2)c2ccccc2)cc1` (stereo not given): the growth is 87.7% in [1]; 106% in [2]; 107% in experiment [3]; 75.4% in [4]; 84.2% in [5]; 96.2% in experiment [6]. Besides, the growth in experiment [7] is 85.9%; in experiment [9] it was 80.9%.

For the molecule `O=C1Nc2ccc(Cl)cc2/C1=N/N=C(c1ccccc1)c1ccccc1`, the growth in experiment [1] is 93.9%; in [2] it was 83.3%; in experiment [3], 100%; in [4] it was 94.2%; in experiment [5] it was 83.4%; in experiment [6] it was 91.9%. Also, in [7], the growth is 102%.

Values taken from PubChem BioAssay (NCI).
